Source: PubChem (several laboratories)
TROY signal inh – inhibitors of TROY-dependent NF-kB signaling; inhibition, % at 10 µM; Q293 LMP1-TROYcd NF-kB luciferase reporter, 4 h; 360,000 tested, 0.98% active; AID 1347056;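 active means compounds whose plate-normalised and pattern-corrected inhibition of the luciferase reporter signal at the single screening dose is 50% or more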
EBV LMP1 NFkB – reduces LMP1-driven NF-kappaB luciferase signal; LMP1-induced NF-kappaB luciferase reporter cells, luminescence; inhibition, % at 12.5 µM; 350,000 tested, 0.69% active; in the data active means inhibition above about 41%; inconclusive means no clear call, values can overlap the other calls;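 further: 0% = neutral control wells and 100% = reference inhibitor control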
LGR2 inh – inhibitors of bursicon-induced Drosophila LGR2 receptor cAMP signaling; HEK293 LGR2, CRE-luciferase, bursicon-stimulated, 4 h; inhibition, % at 9.99 µM; 380,000 tested, 0.35% active;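 active means drop in luminescence signal, shown as inhibition above about 50% in the replicate tests, limit read from the data, passing the limit was not always enough; inconclusive means probably only some replicates passing the limit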;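 further: agonist challenge used bursicon conditioned medium at about half maximal strength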
PAX8 inh HTS – inhibitors of PAX8 transcriptional activity in RMG-I cells | RMG-I TPO-luciferase reporter, SteadyGlo, 24 h | inhibition, % at 12.6 µM | 360,000 tested, 1.2% active;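 active means mean replicate inhibition at least 60% with every replicate also reaching 60%; inconclusive means only one of the two criteria is met; inactive means mean below 60% and not all replicates reaching 60%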;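 further: luciferase light reporting Pax8 driven TPO promoter activity; plate controls were median of neutral control wells for no effect and mitoxantrone controls for full effect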
TWEAK-Fn14 inh – TWEAK-Fn14 signaling inhibition; inhibition, % at 10 µM; TWEAK-stimulated Fn14 reporter cells, luciferase luminescence, 8 h; 360,000 tested, 2% active; AID 1159606; in the data active means inhibition above about 50%
EWS-Fli inh – blocks EWS/Fli oncoprotein-driven transcription; A673 NR0B1-luciferase reporter, viability-normalised; inhibition, % at 12.6 µM; 350,000 tested, 0.67% active;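 active means mean inhibition of at least 50% after viability correction, with every replicate also passing that limit; inconclusive means mean reaches 50% but only one of two replicates passes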;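 further: firefly luciferase signal divided by Alamar Blue viability fluorescence both relative to DMSO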
* hit, by the source's call; ? = inconclusive; . = no result given. Most compounds without a hit are left out; they make up all but 3.2% or so of the library.

SMILES | TROY signal inh | EBV LMP1 NFkB | LGR2 inh | PAX8 inh HTS | TWEAK-Fn14 inh | EWS-Fli inh
O=S1(=O)C=C(Sc2nnc(-c3ccccc3)o2)c2ccccc21 | 62* | 8 | . | . | 103* | .
O=C(Nc1ccccc1)N1C[C@@H]2N[C@H](C1)C2c1ccc(-c2ccccc2)cc1 (stereo not given in full) | . | . | -7 | -18 | . | -3
Cc1ccc(S(=O)(=O)Nc2ccc3c(c2)C(=O)N([C@@H](C)CO)C[C@H](C)[C@H](CN(C)Cc2ccc(Cl)c(Cl)c2)O3)cc1 | . | . | 16 | . | . | 7
Cc1cccc(NC(=O)c2cc3ccccc3c(=O)o2)n1 | -34 | -20 | -28 | -188 | 51* | -60
N#Cc1c(N)n(CCOC(=O)c2cccc(Br)c2)c2nc3ccccc3nc12 | 69* | 0 | . | . | 12 | .
COc1ccc(-c2cn[nH]c2-c2ccc(O)cc2O)cc1 | 45 | 15 | 16 | -38 | 74* | 7
O=C(NCCC1CCCCN1S(=O)(=O)c1cccs1)C(=O)Nc1ccccc1 (stereo not given) | -43 | -9 | -6 | -28 | 8 | -10
CCOC(=O)c1sc2nc(N3CCOCC3)c3c(c2c1N)CC(C(C)C)OC3 (stereo not given) | -7 | 0 | 8 | -18 | -27 | .
S=C1SCN(Cc2cccnc2)CN1Cc1cccnc1 | -11 | 20 | 19 | 93* | -1 | 29
CN1[C@H](C(=O)NC2CCCCC2)[C@@H](CO)[C@@H]2Cn3c(ccc(-c4cccc(F)c4)c3=O)[C@@H]21 | . | . | 7 | . | . | 2
O=C(C[C@H]1CC[C@H]2[C@@H](COC[C@@H](O)CN2Cc2ccc(Oc3ccccc3)cc2)O1)N1CCOCC1 | . | . | 10 | 14 | . | -1
Cc1cc(C(=O)Nc2cccc(C(=O)O)c2)oc1C | -63 | 66* | . | . | 22 | .
Cc1ccc(-c2nsc3c(N4CCC(C(N)=O)CC4)ncnc23)cc1 | 45 | 7 | . | -39 | 59* | .
C[C@@H]1CN([C@@H](C)CO)C(=O)c2cc(NS(C)(=O)=O)ccc2O[C@@H](C)CCCCO[C@@H]1CN(C)Cc1ccncc1 | . | . | -10 | -3 | . | 6
O=C(C1CCCC1)N1CC2(C1)[C@@H](c1ccccc1)[C@H](CO)N2Cc1ccc(Cl)cc1 | . | . | -7 | -15 | . | -1
C[C@H]1CN([C@@H](C)CO)C(=O)Cc2cc(NC(=O)CCN3CCOCC3)ccc2O[C@H]1CN(C)Cc1ccc(C(F)(F)F)cc1 | . | . | 7 | -2 | . | 60*
O=C(c1ccccc1)N1CC(=O)N2[C@H](CO)[C@H](c3ccc(C#Cc4ccccc4)cc3)[C@H]2C1 | . | . | 4 | . | . | .
COc1ccccc1-c1cc(C(F)(F)F)nc(N2CCCC2)n1 | 10 | -13 | . | 2 | 8 | .
COc1cc(Nc2ncc3c(n2)CCN(C(=O)Nc2ccc(C(C)C)cc2)C3)cc(OC)c1OC | 38 | . | 16 | 65* | 22 | 1
CN(C)CC(=O)N1CCCCN2[C@H](C1)[C@@H](c1ccc(/C=C/c3ccccc3)cc1)[C@@H]2CO | . | . | 3 | 52 | . | 18
CS(=O)(=O)Nc1ccc(-c2cnc3cccnn23)cc1 | 24 | . | 19 | -91 | 65* | -33
Cc1noc(C)c1S(=O)(=O)Nc1ccc2c(c1)C(=O)N([C@@H](C)CO)C[C@@H](C)[C@H](CN(C)Cc1ccc(Cl)c(Cl)c1)OCCCC[C@@H](C)O2 | . | . | -2 | 69* | . | 19
COc1ccc(C(=O)Nn2c(SCc3ccc([N+](=O)[O-])cc3)nc3ccccc3c2=O)cc1 | 76* | 3 | . | . | 73* | .
Cc1nc2c(O)c3c(c(O)c2nc1C)C1C=CC3CC1 | -6 | 68* | 0 | 1 | 12 | -5
Clc1nccnc1N/N=C/c1ccc(Br)cc1 | -25 | -31 | -82 | -114 | -15 | -109
SMILES | TROY signal inh | EBV LMP1 NFkB | LGR2 inh | PAX8 inh HTS | TWEAK-Fn14 inh | EWS-Fli inh
Cc1ccc(NC(=O)CSc2nnc3ccccn23)c(Cl)c1 | -30 | -17 | -19 | -127 | -9 | -61
CN(C)CC(=O)N1CCCCN2[C@@H](CO)[C@@H](c3ccc(/C=C/c4ccccc4)cc3)[C@@H]2C1 | . | . | -7 | 72* | . | 3
CC(/C=C1\SC(=S)N(CCC(=O)Nc2ccc(O)cc2)C1=O)=C\c1ccccc1 | 0 | -3 | -12 | 74* | 25 | 3
C[C@H]1CCCCO[C@@H](CN(C)Cc2ccc(C(F)(F)F)cc2)[C@@H](C)CN([C@@H](C)CO)C(=O)c2cc(NC(=O)Nc3ccc(C(F)(F)F)cc3)ccc2O1 | . | . | 12 | -29 | . | 5
O=C(Nc1ccccc1)N1C[C@@H]2N[C@H](C1)[C@@H]2c1ccc(/C=C/c2ccccc2)cc1 | . | . | -5 | 113* | . | -1
COc1ccc(-c2nc(-c3cccs3)c(-c3cccs3)[nH]2)cc1OC | -14 | -10 | . | 22 | -9 | .
Cc1ccc2c(c1)CCCN2S(=O)(=O)c1cccc(C(=O)Nc2ccccc2C(=O)O)c1 | 55* | 17 | 34 | 24 | 10 | -27
Cc1nnc(C)c2c(C)n(-c3ccc4ncccc4c3)c(C)c12 | 52* | -1 | -14 | -3 | 1 | -11
CCOc1ccc2nc(NC(=O)Nc3ccccc3)sc2c1 | -44 | -65 | . | . | 7 | .
CNC[C@@H]1OCCCC[C@@H](C)Oc2ccc(N(C)C)cc2C(=O)N([C@H](C)CO)C[C@H]1C | . | . | 0 | -13 | . | 1
Cc1ccccc1CN(C)CCS(=O)(=O)c1cc(Cl)ccc1Cl | 3 | -13 | -8 | 20 | 65* | 12
C[C@@H]1CN([C@@H](C)CO)S(=O)(=O)c2ccc(C#CC3CC3)cc2O[C@H]1CN(C)Cc1cncnc1 | . | . | -19 | . | . | 6
C[C@@H]1CN([C@@H](C)CO)C(=O)Cc2cc(NC(=O)Cc3cn(C)c4ccccc34)ccc2O[C@H]1CN(C)Cc1ccc(C(F)(F)F)cc1 | . | . | 9 | 71* | . | 17
C[C@@H]1CCCCO[C@@H](CN(C)Cc2ccc(C(F)(F)F)cc2)[C@@H](C)CN([C@H](C)CO)C(=O)c2cc(NS(=O)(=O)c3cccs3)ccc2O1 | . | . | 30 | 38 | . | -2
CCCN1[C@@H]2Cn3c(cccc3=O)[C@H]1[C@@H](C(=O)N[C@H](C)c1ccccc1)[C@@H]2CO | . | . | 1 | . | . | -4
Cc1ccc(S(=O)(=O)N(C)C[C@H]2Oc3ncc(-c4ccncc4)cc3C(=O)N([C@H](C)CO)C[C@H]2C)cc1 | . | . | 7 | . | . | -2
COc1ccc([Si](C)(C)[C@@H]2[C@@H](CCn3cc(CCO)nn3)O[C@]3(C(=O)N(Cc4ccc(N5CCOC5=O)cc4)c4ccccc43)[C@H]2C)cc1 | . | . | . | . | . | 35
